Measured values: PubChem BioAssay (NCI)
This is part of a sample that, as a whole, favours compounds with a hit. Of some 83,000 tested, about 20% had one in any assay.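 Compound tested at a single concentration for 48 hours in 96-well plates; a percent growth value below 10 was scored as active.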 The source made the active and inactive calls.

The molecules below were run on IGROV1 ovarian (assay: NCI-60 one-dose screen, 48 h (100 = growth as untreated, 0 = no growth, -100 = all killed)). Conditions: 10 µM unless noted.
Procedure: Growth inhibition of the IGROV1 human tumor cell line is measured as a screen for anti-cancer activity. Cells are grown in 96 well plates and exposed to the test compound for 48 hours. Compounds are tested at a single concentration, which is 10^-5 M for most compounds. The reported endpoint is percent growth (GI% or GIPRCNT), where numbers from 0 - 100% represent growth inhibition, and numbers from -100% - 0 represent cell death. For example, a value of 40 represents 60% growth inhibition. A value of 0 means no net growth occurred over the course of the experiment. A value of -40 indicates 40% of cells at the beginning of the experiment died by the end of the experiment. A value of -100 means all cells are dead at the end of the experiment.
NCI-60 Human Tumor Cell Lines Screen was performed using the standard one-dose NCI protocol, which is described in more detail at https://dtp.cancer.gov/discovery_development/nci-60/default.htm.
Compounds with GIPRCNT values below 10 were considered active. Activity score was based on GIPRCNT using the following formula: […]
Score is 0 for GIPRCNT values of 100 or above, 50 for GIPRCNT values of 0, and 100 for GIPRCNT values of -100.

Compound | growth
COC(c1ccc2c(c1)OCO2)C(C)Br (stereo not given) | 91.4% (inactive)
CCC(C)C1CCC(O)CC1 (stereo not given) | 110% (inactive)
Cc1[nH]n(-c2ccccc2)c(=O)c1C=NC(=S)C(N)=S | 112% (inactive)
CC(=O)Nc1ccc(O)c(C)c1 | 110% (inactive)
CC(=O)c1cc(O)ccc1O | 117% (inactive)
NS(=O)(=O)c1cc(=O)[nH]c(=O)[nH]1 | 121% (inactive)
Cc1ccc(Cc2ccc(C)cc2)cc1 | 103% (inactive)
Cc1cccnc1NC1OC(=O)c2ccccc21 (stereo not given) | 101% (inactive)
COc1c(CNC(=O)CCl)cc2[nH]c(C)cc2c1CNC(=O)CCl | 33.8% (inactive)
COc1nc2ccccc2s1 | 98.6% (inactive)
S=c1nc(-c2ccccn2)c(-c2ccccn2)n[nH]1 | 103% (inactive)
O=c1cc(C(F)(F)F)[nH]c(=S)[nH]1 | 105% (inactive)
CCCCc1ccc2nc(NC(=O)OC)[nH]c2c1 | 15.8% (inactive)
CC(=O)/C(C)=N\OC(=O)Nc1ccccc1 | 103% (inactive)
Cc1ccc(OC(=O)c2ccccc2)cc1 | 132% (inactive)
Cc1[nH]c(=S)[nH]c(=O)c1C | 104% (inactive)
CCN(CC)CCCC(C)NC(=S)N/N=C(\C)c1ccccn1 (stereo not given) | 32.3% (inactive)
CCCCCC(=O)OCCC1CCCCC1 | 108% (inactive)
Nc1nc(N)nc(N2CCCCC2)n1 | 96% (inactive)
N#Cc1ccc2nc[nH]c2c1 | 115% (inactive)

Compound | growth
Cc1ccc2nc(N)nnc2c1 | 109% (inactive)
CCNc1ncnc2[nH]ncc12 | 124% (inactive)
Nc1ccn(C2CC(N)C(CO)O2)c(=O)n1 (stereo not given) | 87.1% (inactive)
CCCCN(C=S)CCCC | 107% (inactive)
C=C(c1ccc(N(C)C)cc1)c1ccc(N(C)C)cc1 | 25.4% (inactive)
CCOC(=O)C(=O)CC(=O)c1ccccc1 | 93.3% (inactive)
O=C(OCc1ccccc1)n1nnc2ccccc21 | 110% (inactive)
C#CC(O)c1ccccc1 (stereo not given) | 108% (inactive)
CC1=CC(=Nc2ccc(N(C)C)cc2)C=C(C)C1=O | 96.1% (inactive)
Cc1ccccc1NC(=O)Oc1ccc(Cl)cc1C(=O)c1ccccc1 | 101% (inactive)
CCCCCCCCNC(=O)C(C)C | 107% (inactive)
O=C(O)CCCCCNC(=O)OCc1ccccc1 | 93.9% (inactive)
CCN(CC)CCN1CNC(=S)NC1 | 113% (inactive)
C/C=C/C1OCC(CC)C(CCC)O1 (stereo not given) | 104% (inactive)
NNC(=O)c1ccccc1N | 127% (inactive)
Nc1ncnc(Nc2ccccc2)n1 | 102% (inactive)
C=C1SC(=Nc2c(C)cccc2C)N(c2nc(Cl)nc(Cl)n2)C12CCCCC2 | 97.4% (inactive)
O=C(OCC1CCCO1)c1ccc([N+](=O)[O-])cc1 (stereo not given) | 101% (inactive)
CN(C)c1ccc(/C=C/C(=O)c2ccc(NC(N)=O)cc2)cc1 | 99.7% (inactive)
O=C(O)CSCC(=O)Nc1cc(C(F)(F)F)ccc1Cl | 112% (inactive)
